Data as given in PubChem BioAssay AID1159580 (chemical genetic matrix, 2015).
Among all 5,500 compounds or so, about 2,000 (36%) were called active. Inconclusive results (about 18%) are left out. Rule as the data show it: active = normalized growth mostly below about 0.91 (no sharp cut-off); inconclusive = no clear call, values can overlap the other calls; inactive = mostly above about 0.92. Some of the results follow.

Assay: chemical genetic growth profiling, strain panel (AID 1159580);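 also: tested at 20 µM; growth read once vehicle control cultures reached saturation at 30 °C; 1 = growth at the plate median or of vehicle wells; lower values mean less growth of the strain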
Conditions: growth OD

Measured: normalized growth

CC12CCC3C(CC=C4CC(O)CCC43C)C1CCC2=O (stereo not drawn)
active: S. cerevisiae deletion strains, locus YAL021C, strain ccr4, stronger effect = lower value 0.838 | S. cerevisiae deletion strains, locus YAL026C, strain drs2, stronger effect = lower value 0.582 | S. cerevisiae deletion strains, locus YAL030W, strain snc1, stronger effect = lower value 0.927 | S. cerevisiae deletion strains, locus YBR009C, strain hhf1, stronger effect = lower value 0.834 | S. cerevisiae deletion strains, locus YBR021W, strain FUR4, stronger effect = lower value 0.752 | S. cerevisiae deletion strains, locus YBR279W, strain paf1, stronger effect = lower value 0.876 | S. cerevisiae deletion strains, locus YCL011C, strain gbp2, stronger effect = lower value 0.886 | S. cerevisiae deletion strains, locus YCL016C, strain dcc1, stronger effect = lower value 0.9 | S. cerevisiae deletion strains, locus YCL029C, strain bik1, stronger effect = lower value 0.904 | S. cerevisiae deletion strains, locus YDL035C, strain GPR1, stronger effect = lower value 0.787 | S. cerevisiae deletion strains, locus YDL074C, strain BRE1, stronger effect = lower value 0.778 | S. cerevisiae deletion strains, locus YDL134C, strain PPH21, stronger effect = lower value 0.85 | S. cerevisiae deletion strains, locus YDR137W, strain rgp1, stronger effect = lower value 0.473 | S. cerevisiae deletion strains, locus YDR162C, strain NBP2, stronger effect = lower value 0.828 | S. cerevisiae deletion strains, locus YDR195W, strain ref2 1.54 [resistant] | S. cerevisiae deletion strains, locus YDR318W, strain mcm21, stronger effect = lower value 0.886 | S. cerevisiae deletion strains, locus YDR392W, strain spt3, stronger effect = lower value 0.234 | S. cerevisiae deletion strains, locus YDR502C, strain sam2, stronger effect = lower value 0.879 | S. cerevisiae deletion strains, locus YEL003W, strain gim4, stronger effect = lower value 0.88 | S. cerevisiae deletion strains, locus YER015W, strain faa2, stronger effect = lower value 0.869 | S. cerevisiae deletion strains, locus YER155C, strain BEM2 (second series), stronger effect = lower value 0.84 | S. cerevisiae deletion strains, locus YFR010W, strain ubp6, stronger effect = lower value 0.891 | S. cerevisiae deletion strains, locus YGL086W, strain mad1, stronger effect = lower value 0.888 | S. cerevisiae deletion strains, locus YGL173C, strain kem1, stronger effect = lower value 0.879 | S. cerevisiae deletion strains, locus YGL248W, strain PDE1, stronger effect = lower value 0.857 | S. cerevisiae deletion strains, locus YGL253W, strain hxk2, stronger effect = lower value 0.791 | S. cerevisiae deletion strains, locus YGR135W, strain pre9, stronger effect = lower value 0.871 | S. cerevisiae deletion strains, locus YGR252W, strain gcn5, stronger effect = lower value 0.62 | S. cerevisiae deletion strains, locus YHR027C, strain rpn1, stronger effect = lower value 0.895 | S. cerevisiae deletion strains, locus YHR129C, strain ARP1, stronger effect = lower value 0.905 | S. cerevisiae deletion strains, locus YHR142W, strain chs7, stronger effect = lower value 0.768 | S. cerevisiae deletion strains, locus YIL066C, strain RNR3, stronger effect = lower value 0.823 | S. cerevisiae deletion strains, locus YJL095W, strain BCK1 (second series), stronger effect = lower value 0.825 | S. cerevisiae deletion strains, locus YJL095W, strain BCK1, stronger effect = lower value 0.655 | S. cerevisiae deletion strains, locus YJL129C, strain trk1, stronger effect = lower value 0.801 | S. cerevisiae deletion strains, locus YJL164C, strain tpk1, stronger effect = lower value 0.845 | S. cerevisiae deletion strains, locus YJL166W, strain qcr8, stronger effect = lower value 0.813 | S. cerevisiae deletion strains, locus YKL009W, strain mrt4, stronger effect = lower value 0.868 | S. cerevisiae deletion strains, locus YKL160W, strain elf1, stronger effect = lower value 0.858 | S. cerevisiae deletion strains, locus YLL001W, strain dnm1, stronger effect = lower value 0.902 | S. cerevisiae deletion strains, locus YLL026W, stronger effect = lower value 0.88 | S. cerevisiae deletion strains, locus YLR027C, strain aat2, stronger effect = lower value 0.849 | S. cerevisiae deletion strains, locus YLR039C, strain RIC1, stronger effect = lower value 0.516 | S. cerevisiae deletion strains, locus YLR221C, strain rsa3, stronger effect = lower value 0.779 | S. cerevisiae deletion strains, locus YLR262C, strain YPT6 (second series), stronger effect = lower value 0.441 | S. cerevisiae deletion strains, locus YLR268W, strain sec22, stronger effect = lower value 0.882 | S. cerevisiae deletion strains, locus YLR320W, strain mms22, stronger effect = lower value 0.429 | S. cerevisiae deletion strains, locus YLR342W, strain FKS1 (second series), stronger effect = lower value 0.781 | S. cerevisiae deletion strains, locus YLR418C, strain cdc73, stronger effect = lower value 0.766 | S. cerevisiae deletion strains, locus YML032C, strain rad52, stronger effect = lower value 0.855 | S. cerevisiae deletion strains, locus YMR058W, strain fet3, stronger effect = lower value 0.885 | S. cerevisiae deletion strains, locus YMR205C, strain PFK2, stronger effect = lower value 0.811 | S. cerevisiae deletion strains, locus YNL071W, strain lat1, stronger effect = lower value 0.513 | S. cerevisiae deletion strains, locus YNL209W, strain ssb2, stronger effect = lower value 0.927 | S. cerevisiae deletion strains, locus YNL248C, strain rpa49, stronger effect = lower value 0.777 | S. cerevisiae deletion strains, locus YNL307C, strain MCK1, stronger effect = lower value 0.707 | S. cerevisiae deletion strains, locus YNL322C, strain KRE1, stronger effect = lower value 0.924 | S. cerevisiae deletion strains, locus YNR052C, strain pop2, stronger effect = lower value 0.861 | S. cerevisiae deletion strains, locus YOL147C, strain pex11, stronger effect = lower value 0.91 | S. cerevisiae deletion strains, locus YOR001W, strain rrp6, stronger effect = lower value 0.8 | S. cerevisiae deletion strains, locus YOR070C, strain gyp1, stronger effect = lower value 0.81 | S. cerevisiae deletion strains, locus YOR083W, strain WHI5, stronger effect = lower value 0.86 | S. cerevisiae deletion strains, locus YOR184W, strain ser1, stronger effect = lower value 0.694 | S. cerevisiae deletion strains, locus YOR270C, strain vph1, stronger effect = lower value 0.578 | S. cerevisiae deletion strains, locus YOR290C, strain snf2, stronger effect = lower value 0.848 | S. cerevisiae deletion strains, locus YPL051W, strain arl3, stronger effect = lower value 0.861 | S. cerevisiae deletion strains, locus YPL078C, strain atp4, stronger effect = lower value 0.864 | S. cerevisiae deletion strains, locus YPL106C, strain sse1, stronger effect = lower value 1.27 [resistant] | S. cerevisiae deletion strains, locus YPR163C, strain tif3, stronger effect = lower value 0.893 | S. cerevisiae deletion strains, strain wtn01, stronger effect = lower value 0.854 | S. cerevisiae strains, strain wild type, stronger effect = lower value 0.877
inactive: S. cerevisiae deletion strains, locus YAL013W, strain DEP1, stronger effect = lower value 0.948 | S. cerevisiae deletion strains, locus YBL061C, strain skt5, stronger effect = lower value 0.936 | S. cerevisiae deletion strains, locus YBR023C, strain chs3, stronger effect = lower value 0.933 | S. cerevisiae deletion strains, locus YBR171W, strain sec66, stronger effect = lower value 0.978 | S. cerevisiae deletion strains, locus YBR229C, strain ROT2, stronger effect = lower value 1.02 | S. cerevisiae deletion strains, locus YBR231C, strain swc5, stronger effect = lower value 0.926 | S. cerevisiae deletion strains, locus YCL069W, strain vba3, stronger effect = lower value 0.94 | S. cerevisiae deletion strains, locus YCR088W, strain abp1, stronger effect = lower value 1.02 | S. cerevisiae deletion strains, locus YDL005C, strain med2, stronger effect = lower value 0.995 | S. cerevisiae deletion strains, locus YDL040C, strain nat1, stronger effect = lower value 1.02 | S. cerevisiae deletion strains, locus YDL101C, strain DUN1, stronger effect = lower value 0.994 | S. cerevisiae deletion strains, locus YDL185W, strain tfp1, stronger effect = lower value 1.04 | S. cerevisiae deletion strains, locus YDL192W, strain arf1, stronger effect = lower value 0.934 | S. cerevisiae deletion strains, locus YDR001C, strain nth1, stronger effect = lower value 1.03 | S. cerevisiae deletion strains, locus YDR069C, strain doa4, stronger effect = lower value 0.945 | S. cerevisiae deletion strains, locus YDR101C, strain arx1, stronger effect = lower value 0.955 | S. cerevisiae deletion strains, locus YDR159W, strain sac3, stronger effect = lower value 0.916 | S. cerevisiae deletion strains, locus YDR297W, strain sur2, stronger effect = lower value 0.95 | S. cerevisiae deletion strains, locus YDR334W, strain swr1, stronger effect = lower value 1.04 | S. cerevisiae deletion strains, locus YDR335W, strain msn5, stronger effect = lower value 0.961 | S. cerevisiae deletion strains, locus YDR388W, stronger effect = lower value 1.02 | S. cerevisiae deletion strains, locus YEL037C, strain rad23, stronger effect = lower value 1 | S. cerevisiae deletion strains, locus YEL061C, strain CIN8 (second series), stronger effect = lower value 1.01 | S. cerevisiae deletion strains, locus YER016W, strain bim1, stronger effect = lower value 1.01 | S. cerevisiae deletion strains, locus YER110C, stronger effect = lower value 1.06 | S. cerevisiae deletion strains, locus YER111C, strain swi4, stronger effect = lower value 1.01 | S. cerevisiae deletion strains, locus YER155C, strain BEM2, stronger effect = lower value 1.02 | S. cerevisiae deletion strains, locus YER167W, strain BCK2, stronger effect = lower value 0.929 | S. cerevisiae deletion strains, locus YGL078C, strain dbp3, stronger effect = lower value 0.979 | S. cerevisiae deletion strains, locus YGL167C, strain pmr1, stronger effect = lower value 1 | S. cerevisiae deletion strains, locus YGL227W, strain vid30, stronger effect = lower value 1.01 | S. cerevisiae deletion strains, locus YGL240W, strain doc1, stronger effect = lower value 0.911 | S. cerevisiae deletion strains, locus YGR078C, strain PAC10, stronger effect = lower value 0.887 | S. cerevisiae deletion strains, locus YHR013C, strain ard1, stronger effect = lower value 0.868 | S. cerevisiae deletion strains, locus YHR030C, strain SLT2, stronger effect = lower value 1.03 | S. cerevisiae deletion strains, locus YHR079C, strain IRE1 (second series), stronger effect = lower value 1.02 | S. cerevisiae deletion strains, locus YHR094C, strain hxt1, stronger effect = lower value 1.05 | S. cerevisiae deletion strains, locus YHR200W, strain rpn10, stronger effect = lower value 0.93 | S. cerevisiae deletion strains, locus YIL073C, strain SPO22, stronger effect = lower value 0.783 | S. cerevisiae deletion strains, locus YIL125W, strain kgd1, stronger effect = lower value 0.989 | S. cerevisiae deletion strains, locus YIR030C, strain dcg1, stronger effect = lower value 1 | S. cerevisiae deletion strains, locus YJL092W, strain hpr5, stronger effect = lower value 0.948 | S. cerevisiae deletion strains, locus YJL115W, strain asf1, stronger effect = lower value 0.997 | S. cerevisiae deletion strains, locus YJL134W, strain LCB3, stronger effect = lower value 1.03 | S. cerevisiae deletion strains, locus YJL154C, strain vps35, stronger effect = lower value 1.02 | S. cerevisiae deletion strains, locus YJL168C, strain set2, stronger effect = lower value 1.04 | S. cerevisiae deletion strains, locus YJL187C, strain SWE1 (second series), stronger effect = lower value 0.879 | S. cerevisiae deletion strains, locus YKL068W, stronger effect = lower value 1.02 | S. cerevisiae deletion strains, locus YKL085W, strain MDH1 (second series), stronger effect = lower value 0.983 | S. cerevisiae deletion strains, locus YKL085W, strain MDH1, stronger effect = lower value 0.983 | S. cerevisiae deletion strains, locus YKL190W, strain CNB1, stronger effect = lower value 0.929 | S. cerevisiae deletion strains, locus YKR001C, strain vps1, stronger effect = lower value 1.01 | S. cerevisiae deletion strains, locus YKR026C, strain gcn3, stronger effect = lower value 1.03 | S. cerevisiae deletion strains, locus YKR091W, strain srl3, stronger effect = lower value 1.02 | S. cerevisiae deletion strains, locus YLL041C, strain sdh2, stronger effect = lower value 0.999 | S. cerevisiae deletion strains, locus YLR058C, strain SHM2, stronger effect = lower value 0.908 | S. cerevisiae deletion strains, locus YLR102C, strain apc9, stronger effect = lower value 1.02 | S. cerevisiae deletion strains, locus YLR258W, strain gsy2, stronger effect = lower value 0.939 | S. cerevisiae deletion strains, locus YLR330W, strain CHS5, stronger effect = lower value 0.929 | S. cerevisiae deletion strains, locus YLR342W, strain FKS1, stronger effect = lower value 0.932 | S. cerevisiae deletion strains, locus YLR357W, strain rsc2, stronger effect = lower value 1.1 | S. cerevisiae deletion strains, locus YLR370C, strain arc18, stronger effect = lower value 0.993 | S. cerevisiae deletion strains, locus YLR371W, strain rom2, stronger effect = lower value 1.07 | S. cerevisiae deletion strains, locus YLR384C, strain iki3, stronger effect = lower value 1.03 | S. cerevisiae deletion strains, locus YML016C, strain PPZ1, stronger effect = lower value 0.979 | S. cerevisiae deletion strains, locus YML120C, strain ndi1, stronger effect = lower value 0.92 | S. cerevisiae deletion strains, locus YML124C, strain tub3, stronger effect = lower value 1 | S. cerevisiae deletion strains, locus YMR078C, strain ctf18, stronger effect = lower value 1.02 | S. cerevisiae deletion strains, locus YMR125W, strain sto1, stronger effect = lower value 0.971 | S. cerevisiae deletion strains, locus YMR129W, stronger effect = lower value 0.975 | S. cerevisiae deletion strains, locus YMR223W, strain ubp8, stronger effect = lower value 0.946 | S. cerevisiae deletion strains, locus YMR231W, strain pep5, stronger effect = lower value 0.989 | S. cerevisiae deletion strains, locus YMR263W, strain SAP30, stronger effect = lower value 0.976 | S. cerevisiae deletion strains, locus YMR307W, strain GAS1, stronger effect = lower value 1.11 | S. cerevisiae deletion strains, locus YNL067W, strain RPL9B, stronger effect = lower value 0.917 | S. cerevisiae deletion strains, locus YNL153C, strain GIM3, stronger effect = lower value 0.887 | S. cerevisiae deletion strains, locus YNL233W, strain BNI4, stronger effect = lower value 0.889 | S. cerevisiae deletion strains, locus YNL250W, strain rad50, stronger effect = lower value 0.947 | S. cerevisiae deletion strains, locus YNL271C, strain bni1, stronger effect = lower value 0.993 | S. cerevisiae deletion strains, locus YNL298W, strain CLA4, stronger effect = lower value 0.929 | S. cerevisiae deletion strains, locus YNL322C, strain KRE1 (second series), stronger effect = lower value 1.01 | S. cerevisiae deletion strains, locus YNR049C, strain mso1, stronger effect = lower value 1.01 | S. cerevisiae deletion strains, locus YOL006C, strain TOP1, stronger effect = lower value 0.572 | S. cerevisiae deletion strains, locus YOL012C, strain htz1 1.48 | S. cerevisiae deletion strains, locus YOR061W, strain CKA2, stronger effect = lower value 0.907 | S. cerevisiae deletion strains, locus YOR069W, strain VPS5, stronger effect = lower value 0.962 | S. cerevisiae deletion strains, locus YOR080W, strain dia2, stronger effect = lower value 0.974 | S. cerevisiae deletion strains, locus YOR106W, strain vam3, stronger effect = lower value 0.89 | S. cerevisiae deletion strains, locus YOR136W, strain idh2, stronger effect = lower value 1.01 | S. cerevisiae deletion strains, locus YOR144C, strain elg1, stronger effect = lower value 0.987 | S. cerevisiae deletion strains, locus YOR265W, strain rbl2, stronger effect = lower value 0.969 | S. cerevisiae deletion strains, locus YOR316C, strain cot1, stronger effect = lower value 1.04 | S. cerevisiae deletion strains, locus YPL240C, strain hsp82, stronger effect = lower value 1.01 | S. cerevisiae deletion strains, locus YPL241C, strain CIN2, stronger effect = lower value 1.02 | S. cerevisiae deletion strains, locus YPR119W, strain clb2, stronger effect = lower value 1.05 | S. cerevisiae deletion strains, locus YPR141C, strain kar3, stronger effect = lower value 1.06 | S. cerevisiae deletion strains, locus YPR167C, strain met16, stronger effect = lower value 0.928
